Assay results published in PubChem BioAssay (EPA / NIEHS).
Active and inactive are the calls of the source. How the source made its calls: active means hit-call score of the fitted dose curve at least 0.9, where 1 is the maximum; inactive means score below 0.9.

Assays:
[1] = read-out: Thrombomodulin, THBD (gene 7056); assay: BSK_CASM3C_Thrombomodulin: BioMAP Diversity Plus: CASM3C Assay for Thrombomodulin Biomarker Activity (AID 2283051); settings: primary human coronary artery smooth muscle cells; actives raise or lower the signal;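 further: thrombomodulin protein level measured by ELISA 24 h after dosing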
[2] = read-out: Tissue Factor, F3 (gene 2152); assay: BSK_CASM3C_TissueFactor: BioMAP Diversity Plus: CASM3C Assay for Tissue Factor Biomarker Activity (AID 2283052); settings: primary human coronary artery smooth muscle cells; actives raise or lower the signal;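 further: cell surface tissue factor protein level read by ELISA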
[3] = read-out: Interferon-gamma inducible Protein 10 (IP10), CXCL10 (gene 3627); assay: BSK_hDFCGF_IP10: BioMAP Diversity Plus: hDFCGF Assay for Interferon-gamma inducible Protein 10 (IP10) Biomarker Activity (AID 2283053); settings: primary human foreskin fibroblasts; actives raise or lower the signal
How it was run: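 IP-10 levels, quantified by ELISA, are taken from human foreskin fibroblast cultures 24 h after chemical treatment, with DMSO serving as negative control and baseline for bidirectional analysis.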

[4] = read-out: Urokinase-type plasminogen activator receptor (uPAR), PLAUR (gene 5329); assay: BSK_CASM3C_uPAR: BioMAP Diversity Plus: CASM3C Assay for Urokinase-type plasminogen activator receptor (uPAR) Biomarker Activity (AID 2283054); settings: primary human coronary artery smooth muscle cells; actives raise or lower the signal;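 further: cell-surface uPAR protein level quantified by ELISA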
[5] = read-out: Vascular cell adhesion molecule 1 (VCAM1), VCAM1 (gene 7412); assay: BSK_CASM3C_VCAM1: BioMAP Diversity Plus: CASM3C Assay for Vascular cell adhesion molecule 1 (VCAM1) Biomarker Activity (AID 2283055); settings: primary human coronary artery smooth muscle cells; actives raise or lower the signal;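 further: VCAM-1 protein level quantified by ELISA on the cells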
[6] = read-out: Collagen III, COL3A1 (gene 1281); assay: BSK_hDFCGF_CollagenIII: BioMAP Diversity Plus: hDFCGF Assay for Collagen III Biomarker Activity (AID 2283056); settings: primary human foreskin fibroblasts; actives raise or lower the signal
How it was run: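 Cells: human foreskin fibroblasts, primary. Dosing followed by 24 h incubation, then ELISA for collagen III. Both increases and decreases scored relative to DMSO.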

[7] = read-out: Epidermal growth factor receptor (EGFR), EGFR (gene 1956); assay: BSK_hDFCGF_EGFR: BioMAP Diversity Plus: hDFCGF Assay for Epidermal growth factor receptor (EGFR) Biomarker Activity (AID 2283057); settings: primary human foreskin fibroblasts; actives raise or lower the signal
How it was run: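 Measured by ELISA: EGFR levels on primary human foreskin fibroblasts 24 h after chemical treatment, analysed relative to DMSO with bidirectional fitting.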

[8] = read-out: Interleukin-8 (IL8), CXCL8 (gene 3576); assay: BSK_hDFCGF_IL8: BioMAP Diversity Plus: hDFCGF Assay for Interleukin-8 (IL8) Biomarker Activity (AID 2283058); settings: primary human foreskin fibroblasts; actives raise or lower the signal
How it was run: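 IL-8 levels from compound-treated primary human fibroblasts were read by ELISA at 24 h, with DMSO serving as baseline for bidirectional fitting.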

[9] = read-out: Macrophage colony-stimulating factor (MCSF), CSF1 (gene 1435); assay: BSK_hDFCGF_MCSF: BioMAP Diversity Plus: hDFCGF Assay for Macrophage colony-stimulating factor (MCSF) Biomarker Activity (AID 2283060); settings: primary human foreskin fibroblasts; actives raise or lower the signal
How it was run: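 M-CSF levels, determined by ELISA, are taken at 24 h after dosing human skin fibroblasts. Responses in either direction are fitted with DMSO serving as the baseline.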

[10] = BSK_hDFCGF_SRB: Viability Assessment in the BioMAP Diversity Plus: hDFCGF Assay (AID 2283061); settings: primary human foreskin fibroblasts;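 further: cells exposed to compound for 24 h before the read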
How it was run: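 Cells were dosed with test chemical, cultured 24 h, fixed with 10% TCA, then stained with 0.1% SRB and read at 560 nm. The fibroblasts were human foreskin primary cells, and DMSO served as baseline.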

[11] = read-out: TIMP metallopeptidase inhibitor 1 (TIMP1), TIMP1 (gene 7076); assay: BSK_hDFCGF_TIMP1: BioMAP Diversity Plus: hDFCGF Assay for TIMP metallopeptidase inhibitor 1 (TIMP1) Biomarker Activity (AID 2283062); settings: primary human foreskin fibroblasts; actives raise or lower the signal
How it was run: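 Fibroblasts from human foreskin are treated with test chemical and harvested at 24 h. TIMP-1 is quantified by ELISA, and gain or loss of signal is scored against DMSO.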

[12] = read-out: Monokine induced gamma interferon (MIG), CXCL9 (gene 4283); assay: BSK_hDFCGF_MIG: BioMAP Diversity Plus: hDFCGF Assay for Monokine induced gamma interferon (MIG) Biomarker Activity (AID 2283063); settings: primary human foreskin fibroblasts; actives raise or lower the signal
How it was run: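 MIG signal, determined by ELISA, reflects 24 h chemical exposure of human skin primary fibroblasts. DMSO serves as negative control and baseline.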

[13] = read-out: Matrix Metallopeptidase 1 (MMP1), MMP1 (gene 4312); assay: BSK_hDFCGF_MMP1: BioMAP Diversity Plus: hDFCGF Assay for Matrix Metallopeptidase 1 (MMP1) Biomarker Activity (AID 2283064); settings: primary human foreskin fibroblasts; actives raise or lower the signal
How it was run: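 Primary human foreskin fibroblasts in the hDFCGF system were dosed with test chemical, and MMP1 was measured by ELISA 24 h later. Values come from bidirectional curve fitting against the DMSO baseline.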

[14] = read-out: Vascular cell adhesion molecule 1 (VCAM1), VCAM1 (gene 7412); assay: BSK_hDFCGF_VCAM1: BioMAP Diversity Plus: hDFCGF Assay for Vascular cell adhesion molecule 1 (VCAM1) Biomarker Activity (AID 2283065); settings: primary human foreskin fibroblasts; actives raise or lower the signal;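 on AC50: VCAM-1 protein level quantified by ELISA after 24 h chemical exposure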
How it was run: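 Cells are dosed, cultured for 24 h, then VCAM-1 is quantified by ELISA; signal increases and decreases are both fitted relative to DMSO.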

[15] = read-out: Plasminogen activator inhibitor-1 (PAI1), SERPINE1 (gene 5054); assay: BSK_hDFCGF_PAI1: BioMAP Diversity Plus: hDFCGF Assay for Plasminogen activator inhibitor-1 (PAI1) Biomarker Activity (AID 2283066); settings: primary human foreskin fibroblasts; actives raise or lower the signal
How it was run: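 PAI-1 levels, determined by ELISA, served as the endpoint in human foreskin fibroblast cultures exposed to compound for 24 h, with DMSO as baseline.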

[16] = read-out: Intercellular Adhesion Molecule 1 (ICAM1), ICAM1 (gene 3383); assay: BSK_KF3CT_ICAM1: BioMAP Diversity Plus: KF3CT Assay for Intercellular Adhesion Molecule 1 (ICAM1) Biomarker Activity (AID 2283067); settings: primary human keratinocytes with fibroblasts; actives raise or lower the signal
How it was run: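 Dose the keratinocyte/fibroblast co-culture, wait 24 h, measure ICAM-1 by ELISA, then fit increases or decreases against DMSO. Cytotoxicity is checked in parallel cultures by SRB total-protein staining.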

[17] = read-out: Interferon-gamma inducible Protein 10 (IP10), CXCL10 (gene 3627); assay: BSK_KF3CT_IP10: BioMAP Diversity Plus: KF3CT Assay for Interferon-gamma inducible Protein 10 (IP10) Biomarker Activity (AID 2283068); settings: primary human keratinocytes with fibroblasts; actives raise or lower the signal
How it was run: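 Human keratinocyte plus foreskin fibroblast primary co-culture exposed to test chemical for 24 h; IP-10 measured by ELISA. Concentration-response fitted bidirectionally against DMSO control as baseline.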

[18] = BSK_KF3CT_SRB: Viability Assessment in the BioMAP Diversity Plus: KF3CT Assay (AID 2283069); settings: primary human keratinocytes with fibroblasts;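 further: total protein by sulforhodamine B staining as a cytotoxicity measure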
How it was run: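 Human primary keratinocyte plus foreskin fibroblast co-culture exposed to chemicals for 24 h. Total protein measured by 0.1% sulforhodamine B staining after 10% TCA fixation, read at 560 nm; bidirectional fitting versus DMSO baseline.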

[19] = read-out: Interleukin-1 alpha (IL1a), IL1A (gene 3552); assay: BSK_KF3CT_IL1a: BioMAP Diversity Plus: KF3CT Assay for Interleukin-1 alpha (IL1a) Biomarker Activity (AID 2283070); settings: primary human keratinocytes with fibroblasts; actives raise or lower the signal
How it was run: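 Human keratinocyte plus foreskin fibroblast primary co-culture, sampled 24 h after chemical dosing. IL-1a measured by ELISA; responses fitted bidirectionally against DMSO baseline (negative control), so gain or loss of signal both count.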

Measured: AC50

CCCCOC(=O)CCCCCCCC(=O)OCCCC
inactive: all assays above

CCC(C)c1cc([N+](=O)[O-])cc([N+](=O)[O-])c1OC(=O)OC(C)C (stereo not given)
active: [1] 36.8 µM | [2] 12.1 µM | [3] 8.25 µM | [4] 24.3 µM | [5] 32.1 µM | [6] 6.86 µM | [8] 13.4 µM | [9] 6.2 µM | [10] 9.55 µM | [11] 11.2 µM | [12] 9.32 µM | [13] 11 µM | [14] 7.79 µM | [15] 4.79 µM | [16] 9.58 µM | [17] 5.26 µM | [18] 25.3 µM | [19] 20 µM
inactive: [7]

CN(C)C(=S)SC(=S)N(C)C
active: [1] 4.02 µM | [3] 35.1 µM | [5] 19.9 µM | [6] 15.2 µM | [7] 19.9 µM | [8] 39.1 µM | [9] 31.4 µM | [11] 37.8 µM | [12] 34.4 µM | [13] 36.2 µM | [14] 31.2 µM | [15] 19.9 µM | [16] 27.3 µM
inactive: [2] | [4] | [10] | [17] | [18] | [19]

O=C1OC[C@H](Cc2cccc(O)c2)[C@H]1Cc1cccc(O)c1
inactive: all assays above

CS(=O)(=O)c1ccc(C2=C(c3ccccc3)C(=O)OC2)cc1
active: [17] 0.0374 µM
inactive: all other assays above
